Source: PubChem
Compounds with a hit are over-represented: about 21% of the library has one in this group of screens.
Pf growth 96h: Primary qHTS for delayed death inhibitors of the malarial parasite plastid, 96 hour incubation; hit rate 6.9% among 320,000; Potency, µM (doses to about 28.7 µM), usual class: inhibitors; P. falciparum luciferase reporter growth, 96 h; AID 504834, 2011
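Two-generation exposure (96 h) targets delayed-death phenotype. Reporter parasites carrying integrated firefly luciferase, in red cells at 2% hematocrit and 0.05% parasitemia final, kept at 37 C, 5% CO2; luminescence loss indicates inhibition.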
Pf growth 48h: Primary qHTS for delayed death inhibitors of the malarial parasite plastid, 48 hour incubation; P. falciparum luciferase growth in erythrocytes, 48 h; Potency, µM (doses to about 28.7 µM), hits mostly inhibitors; hit rate 5.9% among 310,000
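A one-generation exposure of luciferase-tagged malaria parasites in RPMI 1640/Albumax erythrocyte culture, 37 C and 5% CO2. Inhibition is inferred from decreased luminescence after adding detection reagent.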
Shiga inhibitor: A qHTS for Small Molecule Inhibitors of Shiga Toxin. AID 2315, 2010. inhibition, % at 38.7 µM. Vero cells, Shiga toxin protein synthesis inhibition reporter. hit rate 9.2% among 290,000; in the data active = inhibition mostly above about 28%, no sharp cut-off; inactive = mostly below about 43%
CHX counter: Cycloheximide Counterscreen for Small Molecule Inhibitors of Shiga Toxin | cell reporter, cycloheximide protein synthesis inhibition counterscreen | max response, % | hit rate 12% among 300,000 | AID 2314, 2010; in the data active = max response mostly above about 13%, no sharp cut-off; inactive = mostly below about 14%; note: read at 38.3 µM for the half of the compounds with a filed dose
Hits are given with their value; [ ] = dose if it differs, or a comment. Unless noted, calls come from the whole dose curve; as a rule, active = well fitted inhibition curve with a large enough effect; inconclusive = small, poorly fitted or top-dose-only effect, or another doubt; inactive = no such curve, though single readings can be large or run the other way.

Screening CC(C)Cn1c(=O)[nH]c(=O)c2c(C(F)(F)F)cc(-c3ccccc3)nc21 returned Pf growth 96h 8.3µM, Pf growth 48h inconclusive, Shiga inhibitor inactive and CHX counter inactive.
Cc1ccc(S(=O)(=O)Oc2ccccc2/C=N/Nc2ccc(C(=O)O)cc2)cc1 was read as Pf growth 96h inactive, Pf growth 48h inactive, Shiga inhibitor inactive and CHX counter 26.
For COc1ccccc1C(=O)NCCn1cc(SCC(=O)NCC2CCCO2)c2ccccc21 (configuration not stated) the results were Pf growth 96h 10µM, Pf growth 48h inconclusive, Shiga inhibitor inactive and CHX counter inactive.
`COc1cccc(NC(=O)C(C)C)c1` gave Pf growth 96h inactive and Pf growth 48h inactive.
Screening CCOc1ccc(C(=O)NC(C(=O)NCc2cccnc2)C(C)C)cc1 (configuration not stated) returned Pf growth 96h inactive, Pf growth 48h inactive, Shiga inhibitor inactive and CHX counter inactive.
Screening CC(C)(C)c1nc(SCC(=O)Nc2nc3c(s2)CCCC3)c2ccccc2n1 returned Pf growth 96h inconclusive, Pf growth 48h 1.2µM, Shiga inhibitor inactive and CHX counter inactive.
For CCOc1cc(C2C(C#N)=C(N)SC(N)=C2C#N)ccc1OCCN1CCOCC1 the results were Pf growth 48h 9.3µM, Shiga inhibitor inactive and CHX counter inactive.
For CCOC(=O)CNC(=O)/C=C/c1ccc2c(c1)OCO2 the results were Pf growth 96h inconclusive, Pf growth 48h inactive, Shiga inhibitor inactive and CHX counter 18.
Screening COc1ccc(CCN2C(=O)CC(N3CCN(C/C=C/c4ccccc4)CC3)C2=O)cc1OC (configuration not stated) returned Pf growth 96h inconclusive, Pf growth 48h inconclusive, Shiga inhibitor inactive and CHX counter inactive.
For CN1CCN(S(=O)(=O)c2ccc(Cl)cc2)CC1 the results were Pf growth 96h 1.9µM, Pf growth 48h inactive and CHX counter inactive.
Screening COc1cc(/C=C2/SC(=S)N(CC(=O)O)C2=O)ccc1OCC(=O)Nc1ccc(C)c(C)c1 returned Pf growth 96h inactive, Pf growth 48h inconclusive, Shiga inhibitor inactive and CHX counter inactive.
`Cc1ccc(N2N=C(c3ccc(F)cc3)CC2c2ccco2)cc1` (configuration not stated) gave Pf growth 96h inactive, Pf growth 48h inactive, Shiga inhibitor 46 and CHX counter 30.
Screening COCc1ccc(C(=O)N2CCCC(Nc3ccc4c(c3)OCCO4)C2)o1 (configuration not stated) returned Pf growth 96h inactive, Pf growth 48h inactive, Shiga inhibitor inactive and CHX counter inactive.
Screening COc1ccccc1C(=O)NC(=O)COC(=O)CCS(=O)(=O)c1ccc(C)cc1 returned Pf growth 96h inconclusive and Pf growth 48h inactive.
`O=C(Nc1ccccc1F)Nc1ccccc1F` gave Pf growth 96h inactive, Pf growth 48h inactive, Shiga inhibitor 73 and CHX counter 35.
For N#Cc1ccccc1OCC(=O)N1CCN(C(=O)c2ccco2)CC1 the results were Pf growth 96h inactive, Pf growth 48h inactive, Shiga inhibitor inactive and CHX counter inactive.
For Oc1ccc(Br)cc1-c1cc(-c2ccccc2Cl)[nH]n1 the results were Pf growth 96h 4.1µM, Pf growth 48h 2.9µM, Shiga inhibitor 42 and CHX counter 19.
For CC1(C)CC(=O)c2sc(NS(=O)(=O)c3ccc(Br)cc3)nc2C1 the results were Pf growth 96h inactive, Pf growth 48h inactive, Shiga inhibitor inactive and CHX counter inactive.
For O=C(COc1ccccc1)OCc1cc(-c2ccco2)on1 the results were Pf growth 96h inactive and Pf growth 48h inactive.
For O=C(CCNS(=O)(=O)c1ccc(Br)s1)NC1CCCC1 the results were Pf growth 96h 10.4µM, Pf growth 48h inconclusive, Shiga inhibitor inactive and CHX counter inactive.
For CCN(CC(=O)Nc1ccc(NC(C)=O)cc1)C(=O)Cc1ccc(Cl)c(Cl)c1 the results were Pf growth 96h inconclusive, Pf growth 48h inactive, Shiga inhibitor inactive and CHX counter inactive.
Screening COCCN(C(=O)CCC(=O)Nc1cc(C)on1)C(C(=O)NC(C)(C)C)c1cccc(OC)c1OC (configuration not stated) returned Pf growth 96h inactive, Pf growth 48h inactive, Shiga inhibitor inactive and CHX counter inactive.
`CCc1ccc(N(CC)C(=O)c2ccc3c(Cl)c4c(nc3c2)CCC4)cc1` gave Pf growth 96h inactive, Pf growth 48h inconclusive, Shiga inhibitor inactive and CHX counter inactive.
For Cc1ccccc1NC(=O)c1ccc(NC(=O)c2ccco2)cc1 the results were Pf growth 48h inactive, Shiga inhibitor inactive and CHX counter 27.
CN(C)S(=O)(=O)c1ccc(C(=O)Nc2ccccn2)cc1 was read as Pf growth 96h inactive, Pf growth 48h inactive, Shiga inhibitor inactive and CHX counter 22.0.
`C=CCCCCCCCCC(=O)N1CCN(c2cc3c(cc2F)c(=O)c(C(=O)O)cn3CC)CC1` gave Pf growth 96h inconclusive, Pf growth 48h inconclusive, Shiga inhibitor inactive and CHX counter inactive.
Screening CC1CCCCC1NC(=S)NC(=O)c1sc2ccccc2c1Cl (configuration not stated) returned Pf growth 96h inconclusive, Pf growth 48h inconclusive, Shiga inhibitor inactive and CHX counter 12.2.
NS(=O)(=O)c1ccc(N2N=C(c3ccccc3)CC2c2ccc(F)cc2)cc1 (configuration not stated) was read as Pf growth 96h inconclusive, Pf growth 48h 12µM, Shiga inhibitor inactive and CHX counter inactive.
`CCCC(=O)Nc1ccc2nn(-c3ccc(OC)cc3)nc2c1` gave Pf growth 96h inactive, Pf growth 48h inactive and CHX counter 41.
For CCNC(=O)N1CCC(n2nccc2NC(=O)CCCc2ccccc2)CC1 the results were Pf growth 96h 13µM, Pf growth 48h inactive, Shiga inhibitor inactive and CHX counter inactive.
For Cc1cc(C)n2nc(SCCC(=O)NCc3ccccc3)nc2n1 the results were Pf growth 96h inconclusive, Pf growth 48h inactive, Shiga inhibitor inactive and CHX counter inactive.
For O=C(/C=C/c1ccco1)NC(=S)Nc1ccccc1N1CCOCC1 the results were Pf growth 96h inconclusive, Pf growth 48h 13µM, Shiga inhibitor inactive and CHX counter inactive.
For Nn1c(SC/C=C/c2ccccc2)nnc1-c1ccncc1 the results were Pf growth 48h inactive, Shiga inhibitor inactive and CHX counter inactive.
`CN(Cc1cn(-c2ccccc2)nc1-c1ccc(Cl)cc1)C(=O)CCC(=O)O` gave Pf growth 96h inconclusive, Pf growth 48h inactive, Shiga inhibitor inactive and CHX counter inactive.
`CCCC(c1nnnn1Cc1ccc(OC)cc1)N1CCN(C(=O)c2ccco2)CC1` (configuration not stated) gave Pf growth 96h inactive, Pf growth 48h inactive, Shiga inhibitor inactive and CHX counter inactive.
COc1ccc(NS(=O)(=O)c2cccc(NC(=O)c3cnccn3)c2)cc1Br was read as Pf growth 96h inactive, Pf growth 48h inactive[1.15 µM], Shiga inhibitor inactive and CHX counter inactive.
